Measurements as given in PubChem BioAssay AID1159580 (chemical genetic matrix, 2015).
Screen size: about 5,500 compounds; about 2,000 (36%) were called active. Not shown: some 18% with an inconclusive outcome. Rule as the data show it: active = normalized growth mostly below about 0.91 (no sharp cut-off); inconclusive = no clear call, values can overlap the other calls; inactive = mostly above about 0.92. This is one part of the list.

Test: chemical genetic growth profiling, strain panel (AID 1159580);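 also: tested at 20 µM; growth read once vehicle control cultures reached saturation at 30 °C; 1 = growth at the plate median or of vehicle wells; lower values mean less growth of the strain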
Settings: growth OD
[1] = S. cerevisiae deletion strains, locus YAL013W, strain DEP1, active compounds read low
[2] = S. cerevisiae deletion strains, locus YBR229C, strain ROT2, active compounds read low
[3] = S. cerevisiae deletion strains, locus YCL061C, strain MRC1, active compounds read low
[4] = S. cerevisiae deletion strains, locus YDL101C, strain DUN1, active compounds read low
[5] = S. cerevisiae deletion strains, locus YDL134C, strain PPH21, active compounds read low
[6] = S. cerevisiae deletion strains, locus YDR150W, strain NUM1, active compounds read low
[7] = S. cerevisiae deletion strains, locus YEL061C, strain CIN8, active compounds read low
[8] = S. cerevisiae deletion strains, locus YGR078C, strain PAC10, active compounds read low
[9] = S. cerevisiae deletion strains, locus YHR030C, strain SLT2, active compounds read low
[10] = S. cerevisiae deletion strains, locus YHR087W, strain rtc3, active compounds read low
[11] = S. cerevisiae deletion strains, locus YJL187C, strain SWE1, active compounds read low
[12] = S. cerevisiae deletion strains, locus YJR043C, strain POL32, active compounds read low
[13] = S. cerevisiae deletion strains, locus YJR075W, strain HOC1, active compounds read low
[14] = S. cerevisiae deletion strains, locus YLR039C, strain RIC1, active compounds read low
[15] = S. cerevisiae deletion strains, locus YLR058C, strain SHM2 (second series), active compounds read low
[16] = S. cerevisiae deletion strains, locus YLR085C, strain ARP6, active compounds read low
[17] = S. cerevisiae deletion strains, locus YLR262C, strain YPT6, active compounds read low
[18] = S. cerevisiae deletion strains, locus YML094W, strain GIM5, active compounds read low
[19] = S. cerevisiae deletion strains, locus YMR219W, strain ESC1, active compounds read low
[20] = S. cerevisiae deletion strains, locus YMR307W, strain GAS1, active compounds read low
[21] = S. cerevisiae deletion strains, locus YNL153C, strain GIM3, active compounds read low
[22] = S. cerevisiae deletion strains, locus YNL298W, strain CLA4 (second series), active compounds read low
[23] = S. cerevisiae deletion strains, locus YNL322C, strain KRE1, active compounds read low
[24] = S. cerevisiae deletion strains, locus YNR030W, strain Alg12, active compounds read low
[25] = S. cerevisiae deletion strains, locus YPL055C, strain LGE1, active compounds read low
[26] = S. cerevisiae deletion strains, locus YPL241C, strain CIN2, active compounds read low
[27] = S. cerevisiae deletion strains, locus YPR135W, strain CTF4, active compounds read low
[28] = S. cerevisiae deletion strains, locus YGR229C, strain SMI1, active compounds read low

Measured: normalized growth

CCOC(=O)c1c(C)csc1N
inactive: [1] 0.99 | [2] 0.999 | [3] 0.996 | [4] 0.998 | [5] 1.01 | [6] 1.01 | [7] 0.987 | [8] 0.983 | [9] 0.98 | [10] 1.01 | [11] 1 | [12] 1.01 | [13] 0.997 | [14] 1 | [15] 1.01 | [16] 0.983 | [17] 1.02 | [18] 0.984 | [19] 1.01 | S. cerevisiae deletion strains, locus YMR263W, strain SAP30, active compounds read low 1.02 | [20] 0.9 | [21] 1 | [22] 0.967 | [23] 0.993 | [24] 0.984 | [25] 1.03 | [26] 0.972 | [27] 1.02

CCOC(=O)Nc1ccc(NCc2ccc(F)cc2)nc1N
inactive: [1] 1.02 | S. cerevisiae deletion strains, locus YAL040C, strain CLN3, active compounds read low 1.01 | S. cerevisiae deletion strains, locus YCL061C, strain MRC1 (second series), active compounds read low 1 | [6] 0.991 | S. cerevisiae deletion strains, locus YDR363W, strain ESC2, active compounds read low 1.02 | S. cerevisiae deletion strains, locus YER002W, strain NOP16, active compounds read low 1 | [28] 1.07 | [13] 1.01 | [20] 0.994 | S. cerevisiae deletion strains, locus YNL128W, strain TEP1, active compounds read low 0.993 | S. cerevisiae deletion strains, locus YNL175C, strain NOP13, active compounds read low 1.01 | S. cerevisiae deletion strains, locus YNL197C, strain WHI3, active compounds read low 1.01 | S. cerevisiae deletion strains, locus YNL224C, strain SQS1, active compounds read low 1.04 | [23] 1.01 | S. cerevisiae deletion strains, locus YOR083W, strain WHI5 (second series), active compounds read low 1.03 | [25] 1.02

CCOC(=O)c1c(-c2ccc(F)cc2)csc1N
active: [1] 0.879 | [2] 0.905 | [3] 0.889 | [5] 0.887 | [7] 0.746 | [28] 0.928 | [9] 0.175 | [10] 0.858 | [11] 0.903 | [13] 0.86 | [14] 0.437 | [15] 0.897 | [16] 0.508 | [17] 0.438 | [18] 0.798 | [19] 0.93 | [22] 0.782 | [24] 0.842 | S. cerevisiae deletion strains, locus YOL006C, strain TOP1, active compounds read low 0.479 | [25] 0.754 | [26] 0.807 | [27] 0.435 | S. cerevisiae strains, strain wild type, active compounds read low 0.82
inactive: [4] 0.986 | [6] 0.986 | [8] 0.93 | [12] 0.957 | [21] 0.941 | [23] 0.95
